# Results filed as inconclusive are left out. Where a call stands in place of a potency, no number is given. Values without a mark were called inactive. Calls of active or inactive are those of the source. Unless noted, calls follow the shape of the dose curve; as a rule, active = well fitted curve in the direction sought with a large enough effect in the repeat runs; inconclusive = weak or mixed curves; inactive = no such curve, though single readings can be large; an effect the other way counts as inactive or inconclusive.
# Experiments:
# [1] = qHTS assay to identify small molecule agonists of the RXR signaling pathway - cell viability counter screen (AID 1159529); also: series mostly up to about 77 µM; nearly all actives have a fitted effect of over 50% in size
# Method in brief: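 CellTiter-Glo luminescence gave viability in the wells also read for beta-lactamase. Cells (RXR-alpha-UAS-bla HEK 293T, 2% charcoal-stripped FBS medium) had 5 hr plating, then 16 hr compound exposure at 37 C; tetraoctyl ammonium bromide served as positive control.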
# [2] = qHTS assay to identify small molecule antagonists of the retinoid acid receptor (RAR) signaling pathway - cell viability counter screen (AID 1159551); also: nearly all actives have a fitted effect of over 35% in size
# Method in brief: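 Seed C3RL4 cells; next day add compound, then retinol to 1 uM final; incubate 6 h at 37 C; add CellTiter-Glo; read luminescence after 30 min at RT.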
# [3] = qHTS assay to identify small molecule antagonists of the retinoic acid receptor (RAR) signaling pathway (AID 1159552; also: nearly all actives have a fitted effect of over 50% in size)
# Method in brief: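 Luminescent RARE reporter read-out in C3RL4 cells: 6 hr co-treatment at 37 C of test compounds with retinol at 1 uM final. Cells plated overnight beforehand; luciferase reagent incubated 30 min at room temperature before reading.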
# [4] = qHTS assay to identify small molecule antagonists of the estrogen related receptor (ERR) signaling pathway from Tox21 library - cell viability counter screen (AID 1224834); also: nearly all actives have a fitted effect of over 30% in size; also: potency is read from the fitted curve at half-maximal effect
# Method in brief: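 CellTiter-Fluor fluorescence measured; ERR cells; 17.5 h compound incubation at 37 C; 30 min reagent step.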
# [5] = qHTS assay to identify small molecule agonists of the constitutive androstane receptor (CAR) signaling pathway - cell viability counter screen (AID 1224836); also: series mostly up to about 92 µM; nearly all actives have a fitted effect of over 45% in size
# Method in brief: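 Cell viability multiplexed with the CAR agonist screen: CellTiter-Fluor fluorescence after 23 hr at 37 C. HepG2-CYP2B6-hCAR cells got compounds at 15 concentrations with PK11195 at 0.75 uM final.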
# [6] = qHTS assay to identify small molecule antagonists of the constitutive androstane receptor (CAR) signaling pathway - cell viability counter screen (AID 1224837); also: series mostly up to about 92 µM; nearly all actives have a fitted effect of over 45% in size
# Method in brief: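 Using CellTiter-Fluor, viability is scored in HepG2 cells stably carrying hCAR and a 2.2kb CYP2B6 reporter after 23 hr compound exposure across 15 concentrations, with CITCO present at 50 nM.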
# [7] = qHTS assay to identify small molecule antagonists of the estrogen related receptor signaling pathway with the pleiotropic PPARgamma coactivator (PGC) from Tox21 10K library - cell viability counter screen (AID 1224840; active = well fitted cell-killing curve with a large enough effect in the repeat runs, not every such curve was filed as active; also: nearly all actives have a fitted effect of over 40% in size)
# Method in brief: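 Here the PGC/ERR cells serve as a cytotoxicity control: they are exposed to compounds for 17.5 hours at 37 C, and live-cell signal is quantified using CellTiter-Fluor fluorescence.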
# [8] = qHTS assay to identify small molecule agonists of the estrogen related receptor signaling pathway with the pleiotropic PPARgamma coactivator (PGC) from Tox21 10K library (AID 1224842); also: nearly all actives have a fitted effect of over 15% in size
# Method in brief: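 Luminescence from One-Glo (30 min, room temperature) measured after PGC/ERR cells had 18 h at 37 C with pinned compound (23 nL in DMSO). Cells had been seeded at 2,000 per well and pre-incubated 6 h.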
# [9] = target: Thyrotropin receptor (Homo sapiens) (UniProt P16473); test: qHTS assay to identify small molecule agonists of the thyroid stimulating hormone receptor (TSHR) signaling pathway (AID 1224843; calls by dose curve; also: nearly all actives have a fitted effect of over 45% in size)
# Method in brief: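 Screening of the Tox21 10K collection used HEK293 cells engineered with TSHR at 800 cells per well. After a 30-min room-temperature compound exposure, HTRF cAMP reagents were added and fluorescence recorded 1 h later.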
# [10] = qHTS assay to identify small molecule agonists of the hypoxia (HIF-1) signaling pathway - cell viability counter screen (AID 1224844; calls by dose curve; also: nearly all actives have a fitted effect of over 50% in size)
# Method in brief: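 Multiplexed with the HRE beta-lactamase assay, this viability read used CellTiter-Glo luminescence (30 min, RT) on HRE-bla ME-180 cells treated 17 hrs with compounds in 0.5% dialyzed FBS medium.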
# [11] = target: Nuclear receptor subfamily 1 group I member 3 (Homo sapiens) (UniProt Q14994); test: qHTS assay to identify small molecule antagonists of the constitutive androstane receptor (CAR) signaling pathway (AID 1224838);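 also: HepG2 cells stably expressing hCAR with CYP2B6 luciferase reporter stimulated by CITCO; nearly all actives have a fitted effect of over 40% in size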
# Method in brief: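 Reporter luminescence was quantified after 24 h exposure of hCAR/CYP2B6-2.2kb double-stable HepG2 cells to compounds at 15 concentrations in the presence of 50 nM CITCO final.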
# [12] = target: Nuclear receptor subfamily 1 group I member 3 (Homo sapiens) (UniProt Q14994); test: qHTS assay to identify small molecule agonists of the constitutive androstane receptor (CAR) signaling pathway (AID 1224839);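 also: HepG2 cells stably carrying human CAR and a CYP2B6 luciferase reporter; series mostly up to about 92 µM; nearly all actives have a fitted effect of over 15% in size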
# Method in brief: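 Luminescent ONE-Glo read-out after 24 hr, 37 C exposure of double-stable HepG2-CYP2B6-hCAR reporter cells to a 15-point compound series, in the presence of 0.75 uM PK11195 (final).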
# [13] = qHTS assay to identify small molecule agonists of the retinoic acid receptor (RAR) signaling pathway (AID 1159553)
# Method in brief: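 Activation of retinol signaling was monitored via a RARE luciferase reporter in C3RL4 cells. After 6 hr compound treatment at 37 C, detection reagent was added for 30 min at room temperature before luminescence reading.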
# [14] = target: Luciferin 4-monooxygenase (Photinus pyralis) (UniProt P08659); test: qHTS assay to identify small molecule inhibitors of firefly luciferase (AID 1224835); also: series mostly up to about 120 µM; nearly all actives have a fitted effect of over 25% in size
# Method in brief: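 Inhibition of purified Photinus luciferase is measured by luminescence. Substrate levels (D-luciferin, ATP) sit at their KM values. Each compound is tested in a concentration series.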
# [15] = qHTS assay to identify small molecule antagonists of the estrogen related receptor signaling pathway with the pleiotropic PPARgamma coactivator (PGC) from Tox21 10K library (AID 1224841; call rule not given here; also: potency is read from the fitted curve at half-maximal effect; actives are mostly falling curves and most rising ones were filed inactive; nearly all actives have a fitted effect of over 50% in size)
# Method in brief: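 Each well held 2,000 PGC/ERR cells, pre-incubated six hours (37 C, 5% CO2). Test substances in DMSO were added by pin tool and left for 18 h at 37 C before luciferase detection by One-Glo.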
# Thyrotropin receptor (Homo sapiens), sequence (P16473 whole entry, looked up): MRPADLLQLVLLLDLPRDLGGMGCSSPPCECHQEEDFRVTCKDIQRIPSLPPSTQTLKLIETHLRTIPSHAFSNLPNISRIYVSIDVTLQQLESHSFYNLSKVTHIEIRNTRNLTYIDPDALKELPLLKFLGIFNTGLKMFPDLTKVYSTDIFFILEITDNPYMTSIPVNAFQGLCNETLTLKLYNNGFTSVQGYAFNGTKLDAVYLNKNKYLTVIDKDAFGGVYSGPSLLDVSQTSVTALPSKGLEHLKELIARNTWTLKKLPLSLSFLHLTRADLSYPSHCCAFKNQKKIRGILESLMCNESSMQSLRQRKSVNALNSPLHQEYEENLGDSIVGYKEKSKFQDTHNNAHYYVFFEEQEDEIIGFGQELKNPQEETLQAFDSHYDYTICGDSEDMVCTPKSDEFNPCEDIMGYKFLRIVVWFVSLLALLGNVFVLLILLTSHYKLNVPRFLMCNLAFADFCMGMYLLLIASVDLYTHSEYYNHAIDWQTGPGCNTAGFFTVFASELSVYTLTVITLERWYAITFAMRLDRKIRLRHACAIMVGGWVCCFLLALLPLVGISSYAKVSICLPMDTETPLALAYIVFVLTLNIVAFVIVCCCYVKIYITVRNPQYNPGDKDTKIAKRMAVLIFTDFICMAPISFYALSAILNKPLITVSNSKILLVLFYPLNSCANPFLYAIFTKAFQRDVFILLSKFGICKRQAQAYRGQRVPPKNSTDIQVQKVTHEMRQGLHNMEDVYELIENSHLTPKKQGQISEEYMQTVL
# Luciferin 4-monooxygenase (Photinus pyralis), sequence (P08659 whole entry, looked up): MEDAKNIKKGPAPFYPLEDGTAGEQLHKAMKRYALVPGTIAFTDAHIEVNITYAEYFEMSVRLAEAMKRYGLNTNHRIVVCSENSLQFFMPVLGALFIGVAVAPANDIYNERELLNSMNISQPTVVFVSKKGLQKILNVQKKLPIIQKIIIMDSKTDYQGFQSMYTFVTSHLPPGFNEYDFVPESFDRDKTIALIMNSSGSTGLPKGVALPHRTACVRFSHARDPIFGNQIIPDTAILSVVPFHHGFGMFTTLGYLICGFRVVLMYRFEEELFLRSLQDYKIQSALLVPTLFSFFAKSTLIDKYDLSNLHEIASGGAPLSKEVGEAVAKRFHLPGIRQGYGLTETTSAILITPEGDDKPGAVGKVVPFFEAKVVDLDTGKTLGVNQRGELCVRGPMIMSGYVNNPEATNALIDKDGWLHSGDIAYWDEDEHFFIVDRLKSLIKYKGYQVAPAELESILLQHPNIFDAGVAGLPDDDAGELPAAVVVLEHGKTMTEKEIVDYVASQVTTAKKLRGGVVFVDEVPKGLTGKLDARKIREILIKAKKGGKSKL
# Nuclear receptor subfamily 1 group I member 3 (Homo sapiens), sequence (Q14994 whole entry, looked up): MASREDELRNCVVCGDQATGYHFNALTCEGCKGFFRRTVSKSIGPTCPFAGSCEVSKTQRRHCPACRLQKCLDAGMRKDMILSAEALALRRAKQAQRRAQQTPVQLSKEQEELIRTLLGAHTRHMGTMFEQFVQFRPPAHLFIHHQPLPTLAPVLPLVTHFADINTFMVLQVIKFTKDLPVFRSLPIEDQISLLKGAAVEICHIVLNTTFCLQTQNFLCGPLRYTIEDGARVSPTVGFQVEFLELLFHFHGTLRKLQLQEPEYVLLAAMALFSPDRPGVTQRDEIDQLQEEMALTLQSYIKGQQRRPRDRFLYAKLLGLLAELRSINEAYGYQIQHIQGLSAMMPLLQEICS
smiles,measurement,setting,value
O=S(=O)(Oc1ccc(Cl)cc1)c1ccccc1,Potency,[1],inactive
same,Potency,[2],inactive
same,Potency,[3],inactive
same,Potency,[4],inactive
same,Potency,[5],inactive
same,Potency,[6],inactive
same,Potency,[7],inactive
same,Potency,[8],inactive
same,Potency,[9],inactive
same,Potency,[10],inactive
CC(C)(C)Cl,Potency,[1],inactive
same,Potency,[2],inactive
same,Potency,[3],inactive
same,Potency,[4],inactive
same,Potency,[5],inactive
same,Potency,[6],inactive
same,Potency,[11],inactive
same,Potency,[12],inactive
same,Potency,[7],inactive
same,Potency,[9],inactive
same,Potency,[10],inactive
CC(C)CC(=O)C1C(=O)c2ccccc2C1=O,Potency,[1],inactive
same,Potency,[2],inactive
same,Potency,[13],inactive
same,Potency,[4],38.6 µM (active)
same,Potency,[14],inactive
same,Potency,[5],inactive
same,Potency,[11],inactive
same,Potency,[15],27.3 µM (active)
same,Potency,[9],inactive
same,Potency,[10],inactive
COc1cc2c(cc1OC)C(C(C(=O)N(CCc1ccc(OC)c(OC)c1OC)CCc1ccc(OC)c(OC)c1OC)c1ccccc1)=NCC2 (stereo not given),Potency,[1],inactive
same,Potency,[2],inactive
same,Potency,[3],inactive
same,Potency,[4],23.7 µM (active)
same,Potency,[14],inactive
same,Potency,[5],inactive
same,Potency,[6],inactive
same,Potency,[15],23.7 µM (active)
same,Potency,[9],inactive
Cc1[nH]c(C)c(Cl)c(=O)c1Cl,"activity change, negative = cytotoxicity",[1],7.97% [at 15.8 µM]
same,"activity change, negative = cytotoxicity",[2],-2.2% [at 19 µM]
same,"activity, negative = inhibition",[3],3.44% [at 19 µM]
same,"viability change, negative = cytotoxic",[4],0.386% [at 19 µM]
same,"activity change, negative = inhibition",[14],-1.3% [at 23.6 µM]
same,"viability change, negative = cytotoxic",[5],3.99% [at 19 µM]
same,"activity change, negative = cytotoxicity",[6],8.34% [at 19 µM]
same,"viability change, negative = cytotoxic",[7],12.2% [at 19 µM]
same,activation,[9],2.76% [at 19 µM]
same,"activity change, negative = cytotoxicity",[10],12.4% [at 15.8 µM]
CCOC(=O)COC(=O)c1cc(Oc2ccc(C(F)(F)F)cc2Cl)ccc1[N+](=O)[O-],Potency,[1],inactive
same,Potency,[2],inactive
same,Potency,[13],inactive
same,Potency,[14],inactive
same,Potency,[5],inactive
same,Potency,[6],inactive
same,Potency,[11],inactive
same,Potency,[7],inactive
same,Potency,[10],inactive
O=C(Cl)c1cc(C(=O)Cl)cc(C(=O)Cl)c1,Potency,[1],inactive
same,Potency,[2],inactive
same,Potency,[3],inactive
same,Potency,[4],inactive
same,Potency,[5],inactive
same,Potency,[6],inactive
same,Potency,[7],inactive
same,Potency,[9],inactive
Cc1ccc(N=Nc2c(O)c(C(=O)O)cc3ccccc23)c(S(=O)(=O)O)c1,Potency,[1],inactive
same,Potency,[2],inactive
same,Potency,[3],inactive
same,Potency,[4],21 µM (active)
same,Potency,[11],inactive
same,Potency,[12],inactive
same,Potency,[9],inactive
same,Potency,[10],inactive
C=C1[C@H]2CC[C@@H]3[C@H]2C(C)(C)CCC[C@]13C,Potency,[1],inactive
same,Potency,[2],inactive
same,Potency,[3],inactive
same,Potency,[4],inactive
same,Potency,[5],inactive
same,Potency,[6],inactive
same,Potency,[11],inactive
same,Potency,[12],inactive
same,Potency,[7],inactive
same,Potency,[10],inactive

# Reference: PubChem BioAssay (Tox21)
